Rows were chosen to be rich in hits. Some 0.52% of all compounds tested hit in one or more screens of this group.
S aureus helic: blocks Staphylococcus aureus DNA helicase; purified S. aureus helicase, fluorescence unwinding assay; 120,000 tested, 0.05% active; inhibition, % (test concentration not listed); AID 485395; in the data active = inhibition above about 25%, passing the limit was not always enough
Sa growth inh: S. aureus growth inhibition. S. aureus RN4220 growth, OD600, 20 h, 42 °C; stronger effect = lower value. relative growth, % (no concentration beside the values). 170,000 tested, 0.53% active;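 active = relative growth at most 50% at the other temperature and 20+ points below 30 °C, or under 10% at both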
Each line names hits and unclear results; the compound was inactive in the other large screens.

O=C(O)c1ccc(CSc2nnc(-c3ccccc3)o2)cc1	none
CCc1c(C)sc2c1CCN(Cc1ccc(C#N)cc1)C2c1ccccc1 (centres undefined)	none (no result: S aureus helic)
Cc1ccccc1OC(=O)c1cc(-c2ccc3c(c2)OCCO3)on1	none (no result: S aureus helic)
CCS(=O)(=O)c1ccc2oc(SCc3ccc(F)cc3)nc2c1	none
CCOC(=O)CN1CC23C=CC(O2)C(C(=O)Nc2ccc(C(C)C)cc2)C3C1=O (centres undefined)	none
Cc1coc2cc3oc(=O)c(CC(=O)O)c(C)c3cc12	none
CCC1CCCCN1S(=O)(=O)c1ccc(S(=O)(=O)N2CCN(c3ncccn3)CC2)cc1 (centres undefined)	none
O=C1CCCN1c1nc2ccccc2s1	none
NC(=O)c1cc(NS(=O)(=O)/C=C/c2ccccc2)cc(C(N)=O)c1	none
CCOc1ccc(-n2nnc(C(=O)NCCN3CCOCC3)c2C)cc1	none
N#CCCSc1nc2ccccc2n1CCc1ccccc1	none
CCN(CC)c1ncc2c(=S)[nH]c(=S)[nH]c2n1	none (no result: S aureus helic)
NC(=O)c1ccc(NC(=O)COc2ccc(F)cc2Cl)cc1	none
CCOC(=O)c1c(-c2ccc(C)o2)csc1NC(=S)NC(=O)N(C)C	Sa growth inh -0.6
CN(C)c1ccc(/C=N/n2cnnc2)cc1	none
C[N+](C)(CCOc1ccccc1)Cc1ccccc1	none (no result: S aureus helic)
C/C=C(/C)C(=O)OC1CC(O)(C(C)C)C2C(OC(=O)c3ccc(O)cc3)CC(C)=CCC12C (centres undefined)	Sa growth inh 6.0
CCC(C)(C)NC(=O)C(NS(=O)(=O)c1cccs1)c1ccccc1 (centres undefined)	none (no result: S aureus helic)
CC1(C)S[C@@H]2[C@H](NC(=O)Cc3ccccc3)C(=O)N2[C@H]1C(=O)O	Sa growth inh -0.9 (no result: S aureus helic)
CC(=O)OC(COc1ccccc1)Cn1nc(C)cc1C (centres undefined)	none
Cc1[nH]c2ccccc2c1C1=CCN(S(=O)(=O)c2ccccc2)CC1	none
Cc1onc(-c2ccccc2Cl)c1C(=O)NC1=NCCS1	none
Cc1ccc(/C(C#N)=C\c2ccco2)cc1	Sa growth inh 42
CC1(C)SC(CNC(=O)Cc2ccccc2)NC1C(=O)O (centres undefined)	none (no result: S aureus helic)
CC(=O)Nc1ccc(S(=O)(=O)N2CCCC(CO)C2)cc1 (centres undefined)	none
Cc1cc(C)c2c(=O)cc(CSCC(=O)Nc3nnc(C)s3)[nH]c2c1	Sa growth inh -0.5 (no result: S aureus helic)
CCN1/C(=C/c2ccc3ccccc3[n+]2CC)Sc2cc(NC(C)=O)ccc21	none
Cc1c(C(=O)Oc2cccc3cccnc23)oc2ccccc12	none
COc1ccc(S(=O)(=O)N2CCN(C(=O)/C=C/c3ccccc3)CC2)cc1	none
CC1(C)S[C@@H]2C(N3C(=O)[C@@H](c4ccccc4)NC3(C)C)C(=O)N2[C@H]1C(=O)O (some centres undefined)	Sa growth inh -0.3 (no result: S aureus helic)
Cc1cc(NS(=O)(=O)c2ccc(N=Cc3ccccc3O)cc2)no1	none
O=C1CN(O)C=C2N=c3ccccc3=C2N1c1ccccc1	none
CC(C#N)(Nc1ccccc1)c1ccncc1 (centres undefined)	none (no result: S aureus helic)
Cc1c(Cl)sn(-c2ccc(Cl)cc2)c1=O	Sa growth inh -1.2
CCN1CCN(C(=O)NC(C(=O)N[C@@H]2C(=O)N3[C@@H]2SC(C)(C)[C@@H]3C(=O)O)c2ccccc2)C(=O)C1=O (some centres undefined)	Sa growth inh -0.3 (no result: S aureus helic)
O=C(O)c1ccc(CN2CCCCC2)cc1	none
O=c1cc(C(F)(F)F)[nH]c2c(OC(F)(F)F)cccc12	Sa growth inh 3.4 (no result: S aureus helic)
Cn1c(C2CC(=O)N(c3cccc4ccccc34)C2)nc2ccccc21 (centres undefined)	Sa growth inh 0.4
Nc1ccc2c3c(cccc13)C(=O)N(c1ccccc1)C2=O	none
Fc1ccc(Nc2nc3ccccc3nc2Nc2ccc(F)cc2)cc1	Sa growth inh -0.4
CN(C)/C=C/C(=O)c1ccccc1	none
CC(C)CCNC(=O)c1cc2ccc3cccnc3c2[nH]1	none
CCCn1c(NC(=O)CCC2CCCC2)nc2ccccc21	none
Cc1ccc(-n2nc(C)cc2NC(=O)CSc2nnc(C3COc4ccccc4O3)n2C)cc1 (centres undefined)	none
N#C/C(=C/c1ccco1)c1ccc(Br)cc1	Sa growth inh 22
CCN(CC)c1ncc(C(=S)N=P(N(C)C)(N(C)C)N(C)C)s1	none
Cc1cc2nnc(SCC(=O)NCC(C)C)n2c2ccccc12	none
COc1cc(C2c3c(-c4cc(C)ccc4O)n[nH]c3C(=O)N2Cc2ccco2)cc(OC)c1OC (centres undefined)	none (no result: S aureus helic)
O=C(CC(Sc1ccc(Br)cc1)C(=O)O)c1ccc(Cl)cc1 (centres undefined)	Sa growth inh 2.0
CC(C)(C)c1ccc(-c2nnco2)cc1	none
CCCSc1ncc(Cl)c(C(=O)Nc2ccc(S(=O)(=O)N(C)c3ccccc3)cc2)n1	none (no result: S aureus helic)
CS(=O)(=O)c1ncc(Cl)c(C(=O)NCc2ccccc2)n1	none
Cc1oc2c(c1C(=O)NCc1ccccn1)C(=O)c1ccccc1C2=O	Sa growth inh 0.6
CC(=O)Nc1sc2c(c1CN1CCc3ccccc3C1)CCCC2	none (no result: Sa growth inh)
O=C(NCc1ccccc1)C1CCCN1C(=O)OCc1ccccc1 (centres undefined)	none
Cc1ccc(CN2C3CCCC2CC(NC(=O)Nc2ccc(C#N)cc2)C3)cc1 (centres undefined)	none
O=C1CNC(=O)N1/N=C/c1ccc(Cl)cc1Cl	none
COc1ccc(NC(=O)c2sc(=S)n3c2[nH]c(=O)c2ccccc23)cc1	none
CCOC(=O)c1oc2ccccc2c1COC(=O)c1ccc(S(C)(=O)=O)cc1	none
O=C1Nc2ccccc2S/C1=C/c1ccc(C(=O)N2CCC3(CC2)OCCO3)cc1	none
O/N=C/c1nn(-c2ccccc2)cc1Br	none (no result: S aureus helic)
Cc1cccc(C(=O)Nc2nc3c(s2)CCCC3)c1	none (no result: S aureus helic)
Cc1ccc2c(=O)cc(CSCC(=O)Nc3nnc(C)s3)[nH]c2c1	none (no result: S aureus helic)
CCN(CC)S(=O)(=O)c1ccc(C(=O)NCCn2ccc3ccccc32)cc1	none (no result: Sa growth inh)
CN(C)CCc1cc2c(c3c1ccc1ccccc13)OCO2	S aureus helic 45.0
CCSCC(=O)N1CCN(c2nnc(-c3ccccc3)c3ccccc23)CC1	none
N#C/C(=C\c1ccco1)S(=O)(=O)c1ccc(Cl)cc1	none
Cc1nn(CO)c(C)c1Sc1ccc(Br)cc1	Sa growth inh 18
O=C(/C=C/C(=O)c1ccccc1)c1ccccc1	Sa growth inh -0.4
Cc1ccc(Cc2cn3cc(-c4ccc(F)cc4)nc3s2)cc1	none (no result: S aureus helic)
N#C/C(=C\c1ccccc1)c1cccc(Cl)c1	Sa growth inh 44.3 (no result: S aureus helic)
Nc1cccc2cccc(C(=O)O)c12	none
Clc1ccccc1C(c1ccccc1)(c1ccccc1)n1ccnc1	Sa growth inh 0.2 (no result: S aureus helic)
CO[C@H]1C[C@H](O[C@H]2[C@H](C)[C@@H](O[C@@H]3O[C@H](C)C[C@H](N(C)C)[C@H]3OC(C)=O)[C@@H](C)C[C@@]3(CO3)C(=O)[C@H](C)[C@@H](OC(C)=O)[C@@H](C)[C@@H](C)OC(=O)[C@@H]2C)O[C@@H](C)[C@@H]1OC(C)=O	Sa growth inh 3.7 (no result: S aureus helic)
CC(C)Cn1c(=S)[nH]c2scc(-c3cccs3)c2c1=O	Sa growth inh 8.9
COCc1cc(=O)n2[nH]cc(-c3ccc(Cl)cc3)c2n1	none
CC(=O)Nc1ccc(C(=O)Cn2ncc(Cl)c(Cl)c2=O)cc1	none
CC1CC(C)(C)NC(=S)N1CCCC(=O)Nc1nc2ccccc2s1 (centres undefined)	none
COc1ccccc1OCCn1c(NC(=O)c2ccccc2)nc2ccccc21	none (no result: S aureus helic)
O=C(Nc1ccccc1)Nc1c[nH]c2ccccc12	none
COC(=O)c1c2c(n3ccc(C)cc13)C(=O)c1ccccc1C2=O	Sa growth inh 7.5

Screening results deposited in PubChem BioAssay by ICCB-Longwood Screening Facility, Harvard Medical School.
